High-throughput results as filed in PubChem BioAssay.
HCMV antiviral: blocks human cytomegalovirus replication | HFF cells, HCMV-luciferase reporter, 72 h; stronger effect = lower value | activity change, negative = inhibition, % at 57.5 µM | hit rate 4.5% among 410,000; in the data active = activity change below about -60%; inconclusive = no clear call, values can overlap the other calls; inactive = above about -39%
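Compounds were evaluated in HFFs infected with an HCMV luciferase reporter virus (MOI 1 PFU/cell). Luciferase in lysates collected 72 h post infection served as the replication measure.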
Vaccinia Venus: inhibitors of vaccinia virus (Venus reporter). AID 720580. Potency, µM (highest dose often 36.5 µM), for inactives: top-dose activity change, negative = inhibition, usual class: inhibitors. hit rate 0.46% among 330,000. Vaccinia virus Venus reporter expression, fluorescence; calls by dose curve; tested in A549 cells; note: potency is the fitted concentration of half-maximal effect; nearly all actives have a fitted effect of over 30% in size
FMDV antiviral: blocks foot and mouth disease virus. FMDV antiviral cell-based qHTS. Potency, µM (series often up to 57.9 µM), inactives show at the highest dose activity change, negative = inhibition, usual class: inhibitors. hit rate 1.2% among 410,000; calls by dose curve; tested in HEK293T cells; note: read-out not given here; potency is the fitted concentration of half-maximal effect; nearly all actives have a fitted effect of over 45% in size
MARV entry inh: inhibitors of Marburg virus binding or cell entry; Marburg virus pseudotyped entry inhibition, cell reporter; Potency, µM (doses to about 37.8 µM), for the others: at the top dose activity change, negative = inhibition, hits mostly inhibitors; hit rate 1.8% among 300,000; AID 540276; calls by dose curve; tested in HEK293 cells; note: potency is the fitted concentration of half-maximal effect
Vaccinia mCherry: vaccinia inhibition (mCherry reporter); Vaccinia virus mCherry reporter infection, fluorescence; hit rate 0.63% among 310,000; Potency, µM (highest dose often 36.5 µM), without a hit: at the highest dose activity change, negative = inhibition, hits mostly inhibitors; calls by dose curve; tested in A549 cells; note: potency is the fitted concentration of half-maximal effect; nearly all actives have a fitted effect of over 35% in size
Lassa entry inh: blocks Lassa virus binding to or entry into cells | Lassa virus pseudotype entry inhibition, cell reporter | Potency, µM (top dose mostly 37.9 µM), inactives show top-dose activity change, negative = inhibition, actives largely listed as inhibitors | hit rate 1.2% among 300,000 | AID 540256; calls by dose curve; tested in HEK293 cells; note: potency is the fitted concentration of half-maximal effect; nearly all actives have a fitted effect of over 50% in size
Active calls of the source: *; i = inactive; ? = inconclusive; / = not tested or not shown; [ ] = dose if it differs, or a comment. Rows were chosen to be rich in hits. Some 6.5% of all compounds tested hit in one or more screens of this group. % is set by controls: 0 for no effect and ±100 for the full control effect.

SMILES	HCMV antiviral	Vaccinia Venus	FMDV antiviral	MARV entry inh	Vaccinia mCherry	Lassa entry inh
COc1cc2nc(N3CCN(C)CC3)nc(NC3CCN(Cc4ccccc4)CC3)c2cc1OC	/	-27%	/	/	-1%	/
O=C(NCCc1ccccc1Cl)c1cc2ccccn2n1	0	-11%	34%	/	-12%	?
C=C1C(O)[C@@H]2O[C@]3(CC[C@H](/C=C/C(C)[C@@H]4CC(C)=CC5(O[C@H](C[C@@](C)(O)CO)CCC5O)O4)O3)CC[C@H]2O[C@@H]1C(O)CC(C)[C@H]1OC2(CCCCO2)CCC1C (some centres undefined)	/	10µM*	-14%	/	?	/
COc1ccc(-c2csc(N3CCN(c4cc(C)nc5ccccc45)CC3)n2)cc1OC	-112*	-6%	0%	?	?	?
COC(=O)C1CCCCN1Cc1ccc2c(c1)CN(C(=O)c1ccc(C)s1)CCO2 (centres undefined)	/	4%	0%	/	-5%	/
O=C(Cn1ncc2c3ccccc3n(Cc3ccc(F)cc3)c2c1=O)N1CCC2(CC1)OCCO2	/	-26%	?	14µM*	/	?
O=C(c1ccccc1)N1c2nc(-c3ccco3)nn2C2(CCCCC2)[C@@H]2CCCC[C@@H]21	24	-5%	-7%	?	0%	19%[46.1 µM]
Cc1cc(C(=O)COC(=O)CNC(=O)c2ccccc2)c(C)n1CC1CCCO1 (centres undefined)	-14	-1%	16µM*	-6%[46.1 µM]	i	14%
Cc1cccc(Nc2cc3[nH]c(-c4ccccc4)cc3cn2)c1	-22	/	/	/	/	/
CCOc1ccc(CCNC(=O)c2cc(C)nc3c2c(C)nn3-c2cccc(F)c2)cc1	-8	-21%	-10%	/	-14%	13%[46.1 µM]
CCOc1cccc(C(=O)NC(=S)Nc2cccc(C)c2)c1	-99*	-7%	-2%	?	-20%	?
NC1CCc2ccc([N+](=O)[O-])cc21 (centres undefined)	/	-14%	/	/	6%	/
Cc1ccc(C(=O)Nc2c(C(=O)Nc3ccc(C)c(C)c3)sc3nc(C)cc(C)c23)cc1	-107*	?	56%	?	?	19%[46.1 µM]
CC(C)(C)c1ccc(C(=O)NCC(c2cccs2)S(=O)(=O)c2ccccc2)cc1 (centres undefined)	-6	-17%	?	/	-27%	?
CCOC(=O)c1oc2ccc(CNCCO)c(Cl)c2c1C	136	-11%	10%	?	-3%	-2%
Cc1ccc(C(C)C)c(OCC(=O)Nc2nc3c(s2)CCCC3)c1	-82*	8%	-3%	?	-13%	3.2µM*
COc1cccc(CNc2nc3cc(-c4ccccc4)sc3c(=O)n2C)c1	-65*	-20%	0%	/	i	/
CCOc1cc(C=C2C(=O)NC(=O)NC2=O)ccc1OCC(=O)N1CCOCC1	-27	-8%	-11%	-6%	-14%	2%
COc1ccc2c(c1)C(C)=CC(C)(C)N2S(=O)(=O)c1ccc(NC(C)=O)cc1	-90*	?	-27%	1.1µM*	-15%	?
Cc1cc(C(=O)Nc2c(C)nn(Cc3ccccc3Cl)c2C)no1	-7	/	-2%	1%	/	-7%
CC(=O)N1c2ccc(S(=O)(=O)NCC3CCC(C(=O)Nc4cc(C)ccc4C)CC3)cc2CC1C (centres undefined)	-16	-29%	?	/	-8%	7%[46.1 µM]
CCN(C(=O)C12CC3CC(CC(C3)C1)C2)C1CCS(=O)(=O)C1 (centres undefined)	-24	-12%	-11%	1%	-16%	19%
O=C(c1ccccc1F)N(Cc1cc2cc3c(cc2nc1N1CCOCC1)CCC3)CC1CCCO1 (centres undefined)	/	-7%	16%	/	-15%	/
CCCOc1ccccc1-c1nc(SCC(=O)c2ccccc2)n[nH]1	3	-2%	18%	1%[46.1 µM]	-17%	0%[46.1 µM]
O=C1C=CCC(/C=C/c2ccccc2)O1 (centres undefined)	?	0.89µM*	?	8.2µM*	?	?
SMILES	HCMV antiviral	Vaccinia Venus	FMDV antiviral	MARV entry inh	Vaccinia mCherry	Lassa entry inh
COc1ccc(N(C(=O)c2ccc(C(C)(C)C)cc2)S(=O)(=O)c2ccc(Cl)cc2)cc1	-17	-4%	3%	/	-15%	?
O=C(Nc1nc(-c2ccccc2)cs1)c1ccccc1NS(=O)(=O)c1ccc(F)cc1	-100*	?	?	?	?	3.7µM*
CCc1ccc(NS(=O)(=O)c2c(C)nc3sc(CC)nn3c2=O)cc1	13	-12%	?	?	?	0%[46.1 µM]
CCC1Sc2ccc(S(=O)(=O)Nc3ccc(OC)cc3)cc2NC1=O (centres undefined)	-11	/	1%	/	/	/
Cc1ccsc1/C=N/NC(=O)c1cc(-c2ccncc2)nc2ccccc12	-95*	?	-20%	0.58µM*	?	?
CCN(CC)S(=O)(=O)c1ccc(S(=O)(=O)N2CCC(C(=O)NC3CCN(Cc4ccccc4)CC3)CC2)cc1	/	-5%	-5%	?	7%	/
CCC(CC)C(=O)c1c[nH]c(C(=O)NCc2ccco2)c1	44	/	17%	-7%	/	?
CCOC(=O)N1CCc2c(sc(NCc3ccc(OCC)cc3)c2C(=O)Nc2ccc(OC)cc2OC)C1	-80*	-9%	?	/	-14%	?
Cc1ccc(NC(=O)/C(=C/c2cccc([N+](=O)[O-])c2)NC(=O)C2CCCCC2)c(C)c1	-96*	-5%	/	?	?	?
OCCNCc1cc(Br)ccc1OCc1ccccc1Cl	-61*	-22%	?	?	-1%	-17%
COc1ccc2c(c1)[nH]c1c(N3CCSCC3)ncnc12	?	-25%	25µM*	?	?	?
c1cc2c3c(cccc3c1)NC1(CCC3(CC1)Nc1cccc4cccc(c14)N3)N2	?	10µM*	?	/	?	/
CC(C)(C)c1ccc(C(=O)NNc2ncnc3c2cnn3-c2ccccc2)cc1	-73*	-1%	17%	/	-7%	?
c1ccc(-c2cnc(-c3cccnc3)o2)cc1	159	-17%	33%	?	-5%	1%
O=C(/C=C/c1ccco1)Nc1cccc(S(=O)(=O)N2CCOCC2)c1	?	-18%	-12%	?	-9%	-3%
COc1ccccc1-c1ccnc(-n2ncc(C(=O)N(C)CCc3ccccn3)c2C)n1	/	2%	19%	/	-17%	/
COc1ccccc1-c1ccc(=O)n(CC(=O)NC2CCc3ccccc32)n1 (centres undefined)	-87*	-12%	-9%	?	-14%	0%[46.1 µM]
C=CCN=C(CC)C1=C(O)CCCC1=O	-67*	-6%	6%	2%	-12%[1.46 µM]	6%
CC1=CC2OC3CC4OC(=O)C=CC=CC(=O)OCCC(C)C(O)C(=O)OCC2(CC1)C4(C)C31CO1 (centres undefined)	-98*	/	-22%	?	/	?
CCC1CN(C(=O)Nc2ccc(C(=O)O)cc2)c2cc(Cl)ccc2O1 (centres undefined)	-16	-11%	-8%	6%[46.1 µM]	-7%	26%[46.1 µM]
Cc1ccc(NC(=O)c2ccc(F)c(S(=O)(=O)N3CCOCC3)c2)cc1F	-69*	-25%	?	-13%	?	-54%[14.3 µM]
COc1ccc(N=C2NC(=O)/C(=C/c3ccco3)S2)cc1	-68*	/	56%	/	/	/
C=CC1(O)C(OC)=CC2C(=O)C1C(c1ccccc1)C2C (centres undefined)	/	/	/	14%[14.2 µM]	/	?
COc1ccc(/C=N/NC(=O)c2[nH]c3ccc(Br)cc3c2-c2ccccc2)c(C(=O)O)c1OC	-63*	?	-16%	-24%[46.1 µM]	i	-27%
O=C1CCCc2oc3c(cc(NS(=O)(=O)c4ccc5c6c(cccc46)C(=O)N5)c4ccccc43)c21	?	-22%	-9%	11µM*	?	3%[46.1 µM]
O=C(C1CCN(S(=O)(=O)c2ccc3ccccc3c2)CC1)N1CCN(c2ncccn2)CC1	-32	-3%	28µM*	?	-5%	?
O=C(Cn1cncn1)NCC1Cc2cc(-c3ccsc3)cc(Cl)c2O1 (centres undefined)	/	-13%	3%	/	-14%	/
